Laboratory results: the supplement of paper PMC3334620
The full ranking holds about 33,000 sequences; the median of “E-score (-0.5 to 0.5)” is about -0.043, and the highest 2% start at about 0.37. The list comes from a sample in which the highest values are over-represented; it also holds similar and randomly drawn sequences.

Biological target: T1, Upc2 (UniProt Q12151)
T1 sequence: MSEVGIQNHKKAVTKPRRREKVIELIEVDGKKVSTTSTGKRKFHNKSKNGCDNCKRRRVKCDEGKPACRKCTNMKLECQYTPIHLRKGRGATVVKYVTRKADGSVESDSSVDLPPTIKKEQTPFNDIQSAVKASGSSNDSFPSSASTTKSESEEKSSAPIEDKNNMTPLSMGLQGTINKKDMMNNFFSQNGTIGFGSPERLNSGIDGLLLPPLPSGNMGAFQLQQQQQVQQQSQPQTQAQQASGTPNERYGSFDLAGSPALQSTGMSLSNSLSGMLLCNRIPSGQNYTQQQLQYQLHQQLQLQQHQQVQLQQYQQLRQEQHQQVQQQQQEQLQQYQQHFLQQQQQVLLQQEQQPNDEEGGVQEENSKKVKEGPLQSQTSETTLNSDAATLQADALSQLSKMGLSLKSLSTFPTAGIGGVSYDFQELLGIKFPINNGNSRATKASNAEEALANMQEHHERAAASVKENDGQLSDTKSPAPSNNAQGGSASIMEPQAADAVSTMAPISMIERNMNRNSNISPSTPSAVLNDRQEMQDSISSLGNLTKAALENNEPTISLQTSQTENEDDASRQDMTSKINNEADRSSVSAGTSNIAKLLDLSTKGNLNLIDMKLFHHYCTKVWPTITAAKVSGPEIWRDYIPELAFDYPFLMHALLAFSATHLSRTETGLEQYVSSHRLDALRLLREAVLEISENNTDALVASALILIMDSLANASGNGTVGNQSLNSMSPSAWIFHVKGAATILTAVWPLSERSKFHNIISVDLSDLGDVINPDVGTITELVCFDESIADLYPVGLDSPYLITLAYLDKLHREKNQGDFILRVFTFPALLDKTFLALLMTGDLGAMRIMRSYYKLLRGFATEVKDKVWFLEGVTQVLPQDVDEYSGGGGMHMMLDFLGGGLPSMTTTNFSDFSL
Test: PBM E-score (8-mer binding enrichment) (E-score (-0.5 to 0.5)); higher = stronger / more preferred TF binding
Conditions: protein concentration: 200 nM; construct: GST-full length
Experimental: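 Universal 'all 10-mer' protein binding microarrays (Agilent AMADID 015681) probed with GST-tagged S. cerevisiae TFs (full-length or DBD) made by in vitro transcription/translation (PURExpress), about 100-200 nM. Bound TF was detected with fluorescent anti-GST. Each ungapped 8-mer (which stands for itself and its reverse complement) is scored by the PBM enrichment score (E-score), a modified Wilcoxon-Mann-Whitney statistic from -0.5 to +0.5, computed with the Universal PBM Analysis Suite. Scale: above 0.35 generally sequence-specific binding.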

Row | Sequence | PBM E-score
1 | GCGAGGCC | 0.2
2 | CTATTTAC | 0.104
3 | ATGATCCG | -0.0506
4 | CTCCCAAA | -0.0646
5 | AGTCGCTC | 0.0535
6 | CCCTTCGG | -0.0969
7 | TACAGGAA | 0.0741
8 | AGTCCTCA | -0.296
9 | CCTACGCA | -0.196
10 | AATCGAGC | 0.286
11 | AGTCGTCA | -0.167
12 | ACGTCTTC | 0.0586
13 | TTGTAAAA | 0.0751
14 | GTGGGTCA | -0.327
15 | GTATAAAC | 0.4
16 | CACGTTTA | 0.363
17 | GCGAGTTA | 0.116
18 | GGTACGGA | 0.355
19 | CGTACCTA | 0.376
20 | CGGGTACC | -0.158
21 | CCCAAGCG | -0.031
22 | ACGAGGAT | 0.355
23 | ACTTATCG | 0.00736

Row | Sequence | PBM E-score
24 | CGTTTATC | 0.425
25 | TCAAACGA | 0.471
26 | GTCGTAAC | 0.408
27 | GACGCCAA | -0.0565
28 | GACCAATC | -0.117
29 | AGCGTACA | 0.301
30 | ACTGACTC | -0.192
31 | ATGTATAC | 0.263
32 | CGAAACAA | 0.188
33 | ATCTAATC | -0.0686
34 | AATCGTTC | 0.396
35 | ATAACGAC | 0.159
36 | AACGATAC | 0.413
37 | AGTACGCA | -0.0414
38 | GTCGTACA | 0.483
39 | CACGTAGA | 0.0732
40 | CGGAACGA | 0.468
41 | AACCAAGG | -0.0086
42 | TGACGAAA | 0.00712
43 | GGACGATA | -0.181
44 | TCGCAAAA | 0.216
45 | TCCAGCCA | -0.231
46 | TGAACGAA | 0.458

Row | Sequence | PBM E-score
47 | GGATACTA | -0.183
48 | AGAGCGTA | 0.223
49 | GCTACGAC | 0.379
50 | CTATACGC | 0.458
51 | ACTATACG | 0.478
52 | ATTACCAA | -0.131
53 | ATAGGGAT | -0.0755
54 | ACGAGCTG | 0.36
55 | GAATACTA | 0.104
56 | GATTCGTA | 0.438
57 | CCATTCTA | -0.068
58 | AGTCGTGC | -0.127
59 | CACGAATG | 0.0101
60 | GAAGCAGA | -0.244
61 | AGGACAGA | -0.347
62 | AGAAGAAG | -0.0336
63 | TTTCCAAA | -0.0113
64 | GTGTACGA | 0.479
65 | ATCGCATA | 0.318
66 | CCAAGGAC | -0.247
67 | CCTTCGTA | 0.441
68 | CCTATGAG | -0.28
69 | GGTCGTTA | 0.358

Row | Sequence | PBM E-score
70 | TATCAGGA | 0.0996
71 | ACGTACGT | 0.293
72 | CGCCTTAG | -0.169
73 | CCCGTAGC | 0.0891
74 | GACGACTA | -0.171
75 | AGTACAAA | -0.013
76 | GATACGGA | 0.278
77 | CACTAGGA | -0.245
78 | CCGAAACG | 0.346
79 | AGCTCCAT | -0.216
80 | TGTAAAAA | -0.0321
81 | ACAGAGCG | -0.0821
82 | TACGTATA | 0.423
83 | CTACCGTA | 0.301
84 | AACTAGTA | -0.0317
85 | GACCCACA | 0.0499
86 | CACAGTGA | -0.0917
87 | AACGAACC | 0.427
88 | CTCGTATC | 0.473
89 | AGTATGCA | -0.3
